Data taken from PubChem BioAssay AID1465 (SRMLSC, 2008).
Out of some 220,000 compounds screened, about 160 (0.073%) were called active.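 The calls were made as follows: active = fold induction of absorbance versus untreated yeast above a set limit, then at least 30% activation at any dose in follow-up; inconclusive = repeats straddling the limit, or above it without dose testing; inactive = fold induction below the set limit.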 The list is a sample of the results. Results with a measured potency or affinity are listed apart.

Experiment: mitochondrial function rescue without frataxin homolog – Friedreich's ataxia, plus single-dose screen, dose response (AID 1465)
Settings: S. cerevisiae Yfh1-off respiration, WST-1 reduction, 72 h; at 50 µM; hits give high values

Q: With `Cc1cc(C)nc(SCc2ccc(C(=O)N/N=C/c3ccccn3)cc2)n1` as the compound, how does the fold induction read?
A: 1.01 (inactive)

Q: For `CCSc1nc(=O)n(-c2ccccc2)c(C)c1C(C)=O`, which fold induction is on record?
A: 1.05 (inactive)

Q: With `CC(C)C(=O)Nc1cccc(NC(=O)c2cccc([N+](=O)[O-])c2)c1` as the compound, how does the fold induction read?
A: 0.95 (inactive)

Q: With `Cc1cc(C)n(CC(=O)Nc2ccccc2)n1` as the compound, how does the fold induction read?
A: 1.01 (inactive)

Q: For `COc1cc(CNC(C)C)c(Br)cc1OC1CCCC1`, which fold induction is on record?
A: 1.02 (inactive)

Q: Which fold induction does the source give for `Cc1sc2nc(SC3CCOC3=O)n(Cc3ccccc3)c(=O)c2c1C` (centres undefined) here?
A: 0.94 (inactive)

Q: Which fold induction does the source give for `CC(C)OCCCNC(=O)CCC(=O)NNc1nc2ccccc2c2nc(-c3ccccc3)nn12` here?
A: 0.97 (inactive)

Q: For `Cc1ccc(NC2=C(Cl)C(=O)c3ccccc3C2=O)cc1`, which fold induction is on record?
A: 1.27 (inactive)

Q: With `O=C1C(Cl)=C(Nc2ccc(O)cc2)C(=O)c2ccccc21` as the compound, how does the fold induction read?
A: 1.23 (inactive)

Q: With `Cc1sc2ncn(CC(=O)Nc3ccccc3F)c(=O)c2c1-c1ccccc1` as the compound, how does the fold induction read?
A: 0.95 (inactive)

Q: With `O=C(NCC(c1ccco1)N1CCCCC1)c1ccc2c(c1)S(=O)(=O)c1ccccc1C2=O` (centres undefined) as the compound, how does the fold induction read?
A: 0.99 (inactive)

Q: Which fold induction does the source give for `CCCC(=O)c1cc2ccccc2oc1=O` here?
A: 1.11 (inactive)

Q: Which fold induction does the source give for `Cc1cc(C)nc(SCC(=O)c2cc3ccccc3oc2=O)n1` here?
A: 1.02 (inactive)

Q: Which fold induction does the source give for `CCCCC(=O)NC(=S)NNC(=O)CC#N` here?
A: 0.83 (inactive)

Q: Which fold induction does the source give for `CCCCCC(=O)NC(=S)NNC(=O)CC` here?
A: 0.75 (inactive)

Q: Which fold induction does the source give for `CCCNC(=O)C1(CC2CC(c3ccccc3)=NO2)CCN(C(=O)CCCCCBr)CC1` (centres undefined) here?
A: 1.03 (inactive)

Q: With `CCCCC(=O)NC(c1ccco1)c1cc(Cl)c2cccnc2c1O` (centres undefined) as the compound, how does the fold induction read?
A: 0.91 (inactive)

Q: For `O=C(NC(c1ccc(Cl)cc1)c1cc(Cl)c2cccnc2c1O)c1cccnc1` (centres undefined), which fold induction is on record?
A: 1.09 (inactive)

Q: For `CCCC(=O)NC(c1cccs1)c1cc(Cl)c2cccnc2c1O` (centres undefined), which fold induction is on record?
A: 1.06 (inactive)

Q: With `O=C(O)COc1ccccc1C(Nc1ccccn1)c1cc(Cl)c2cccnc2c1O` (centres undefined) as the compound, how does the fold induction read?
A: 1.19 (inactive)

Q: With `CCC(=O)NC(c1ccco1)c1cc(Cl)c2cccnc2c1O` (centres undefined) as the compound, how does the fold induction read?
A: 1.13 (inactive)

Q: Which fold induction does the source give for `CCCC(=O)NC(c1ccccc1OC)c1ccc2cccnc2c1O` (centres undefined) here?
A: 1.03 (inactive)

Q: For `CCC(=O)NC(c1ccccc1OC)c1ccc2cccnc2c1O` (centres undefined), which fold induction is on record?
A: 0.67 (inactive)

Q: Which fold induction does the source give for `O=C(NC(c1ccccc1)c1cc(Cl)c2cccnc2c1O)c1cccnc1` (centres undefined) here?
A: 0.87 (inactive)

Q: For `O=C(Cn1c(COc2ccccc2)nc2ccccc21)Nc1cc(Cl)cc(Cl)c1`, which fold induction is on record?
A: 0.92 (inactive)

Q: With `CO/N=C/c1ccc(N2CCN(C(=O)c3ccc(F)cc3)CC2)c([N+](=O)[O-])c1` as the compound, how does the fold induction read?
A: 0.84 (inactive)

Q: With `CC(=O)Nc1ccc(CN2CCCC(C(=O)c3ccc(C(F)(F)F)cc3)C2)cc1` (centres undefined) as the compound, how does the fold induction read?
A: 0.88 (inactive)

Q: With `Cc1cc2ccccc2n2c(SCC(=O)NCC3CCCO3)nnc12` (centres undefined) as the compound, how does the fold induction read?
A: 0.94 (inactive)

Q: With `Cc1nc(SC(C)C(=O)Nc2cccc(C(F)(F)F)c2)c2c(C)c(C(=O)O)sc2n1` (centres undefined) as the compound, how does the fold induction read?
A: 1.09 (inactive)

Q: Which fold induction does the source give for `COCCNC(=O)c1cnn2c(C(F)F)cc(-c3ccccc3)nc12` here?
A: 1.17 (inactive)

Q: With `COC(=O)c1ccc(C(=O)OC)c(=O)[nH]1` as the compound, how does the fold induction read?
A: 1.03 (inactive)

Q: For `COC(=O)c1ccc(N)cc1O`, which fold induction is on record?
A: 1.05 (inactive)

Q: With `COc1ccc(N2CCN(C(=O)c3ccc(C(C)(C)C)cc3)CC2)cc1` as the compound, how does the fold induction read?
A: 0.96 (inactive)

Q: Which fold induction does the source give for `CC(=O)Nc1nc2cc3c(cc2s1)OCO3` here?
A: 0.99 (inactive)

Q: Which fold induction does the source give for `COc1ccc(CCNC(=O)COC(=O)Cc2ccc(OC)cc2)cc1` here?
A: 0.8 (inactive)

Q: For `CCOC(=O)c1c(C)oc2c1c(CN1CCN(C(=O)OCC)CC1)c(O)c1ccccc12`, which fold induction is on record?
A: 1.19 (inactive)

Q: With `CCOC(=O)c1c(C)oc2c1c(C=NCCO)c(O)c1ccccc12` as the compound, how does the fold induction read?
A: 1.38 (inactive)

Q: Which fold induction does the source give for `CC(Oc1cccc2c1OC(C)(C)C2)C(=O)O` (centres undefined) here?
A: 1.05 (inactive)

Q: With `CC(C)c1nnc(SCC(=O)N2CCc3ccccc32)n1C` as the compound, how does the fold induction read?
A: 0.98 (inactive)

Q: With `O=C1c2ccccc2NC(c2ccc(-c3ccc(Br)cc3)o2)N1O` (centres undefined) as the compound, how does the fold induction read?
A: 0.77 (inactive)

Q: For `O=C1c2ccccc2NC(c2ccc(-c3cccc([N+](=O)[O-])c3)o2)N1O` (centres undefined), which fold induction is on record?
A: 0.9 (inactive)

Q: With `O=c1oc2ccccc2cc1C1=Nn2c(nnc2-c2cccnc2)SC1` as the compound, how does the fold induction read?
A: 1.06 (inactive)

Q: With `Cc1c(/C=N/NC(=O)c2cccnc2)c2ccccc2n1Cc1ccccc1` as the compound, how does the fold induction read?
A: 1.01 (inactive)

Q: Which fold induction does the source give for `COc1ccc(Cn2c(O)c(C=Nc3ccccc3)c3ccccc3c2=O)cc1` here?
A: 1.05 (inactive)

Q: Which fold induction does the source give for `COc1ccc(Cn2c(O)c(C=Nc3ccc(OC)cc3)c3ccccc3c2=O)cc1` here?
A: 1.13 (inactive)

Q: Which fold induction does the source give for `O=C(N/N=C/c1c(O)n(-c2ccccc2Cl)c(=O)c2ccccc12)c1cccnc1` here?
A: 1.49 (inactive)

Q: For `CC1CCC(NC(=S)NCCN(C)C)CC1` (centres undefined), which fold induction is on record?
A: 1 (inactive)

Q: Which fold induction does the source give for `O=C1C2CCCN2C(c2ccc(Br)cc2)N1c1ccc(F)cc1` (centres undefined) here?
A: 0.86 (inactive)

Q: Which fold induction does the source give for `CCOC(=O)/C(C(N)=NCC(C)C)=C(/O)c1ccccc1` here?
A: 0.925 (inactive)

Q: Which fold induction does the source give for `O=C(CSc1nc(-c2ccc(F)cc2)cc(C(F)(F)F)n1)Nc1ccc2c(c1)OCO2` here?
A: 0.96 (inactive)

Q: For `O=C(OCCOc1ccccc1)c1n[nH]c2ccccc12`, which fold induction is on record?
A: 0.95 (inactive)

Q: Which fold induction does the source give for `COC(=O)[C@H](C)NC(=O)Nc1ccc(OC)cc1OC` here?
A: 1.1 (inactive)

Q: For `Cc1noc(C)c1CSc1ccc(Br)cc1`, which fold induction is on record?
A: 0.89 (inactive)

Q: With `COc1ccc(C(=O)NCC(=O)N/N=C/C=C/c2ccccc2)cc1OC` as the compound, how does the fold induction read?
A: 0.96 (inactive)

Q: For `CCCCCCN1C=CC(=C/C=C(\C#N)C(=O)OCC)C=C1`, which fold induction is on record?
A: 1.18 (inactive)

Q: With `CCOC(=O)/C(C#N)=C/C=C1\C=Cc2ccccc2N1CC` as the compound, how does the fold induction read?
A: 1 (inactive)

Q: With `CCCCNC(=S)N1CCN(c2ccc(C(C)=O)cc2)CC1` as the compound, how does the fold induction read?
A: 0.96 (inactive)

Q: With `COc1cccc(NC(=O)NCCC2=CCCCC2)c1` as the compound, how does the fold induction read?
A: 0.86 (inactive)

Q: Which fold induction does the source give for `Cc1ccccc1C(=O)NNC(=O)C(C)N1C(=O)c2ccccc2C1=O` (centres undefined) here?
A: 1.01 (inactive)

Q: With `NC(=S)n1[nH]c(-c2ccc([N+](=O)[O-])cc2)c(N=Nc2ccc(Cl)cc2)c1=O` as the compound, how does the fold induction read?
A: 1.58 (inactive)

Q: With `NC(=S)n1[nH]c(-c2ccc([N+](=O)[O-])cc2)c(N=Nc2cccc(Cl)c2)c1=O` as the compound, how does the fold induction read?
A: 1.01 (inactive)

Q: Which fold induction does the source give for `Cc1ccc(-n2c(SCC(=O)Nc3cc(C)on3)nc3c(c2=O)SC(C)C3)cc1` (centres undefined) here?
A: 1.05 (inactive)

Q: For `CC(C)C(c1nnnn1CCc1ccccc1)N1CCOCC1` (centres undefined), which fold induction is on record?
A: 1.03 (inactive)

Q: Which fold induction does the source give for `CC(C)(C=O)C1=CC(=O)c2ccccc2C1=O` here?
A: 1.3 (inactive)

Q: For `COc1cccc2c1C(=O)C=C(C)C2=O`, which fold induction is on record?
A: 1.23 (inactive)

Q: For `Cc1ccc(N2CCN(C(=O)c3cccc([N+](=O)[O-])c3)CC2)cc1Cl`, which fold induction is on record?
A: 0.82 (inactive)

Q: With `O=C(CSc1ccccc1)Nc1ccc(C(=O)Nc2ccc(O)cc2)cc1` as the compound, how does the fold induction read?
A: 1.06 (inactive)

Q: Which fold induction does the source give for `O=C(Cn1cnc2cc([N+](=O)[O-])ccc2c1=O)Nc1ccc2c(c1)OCO2` here?
A: 0.88 (inactive)

Q: For `COc1ccc(NC(=S)NNC(=O)COc2ccc(Cl)cc2Cl)cc1`, which fold induction is on record?
A: 0.84 (inactive)

Q: With `Cc1cccc(NC(=S)NNC(=O)COc2ccc(Cl)cc2Cl)c1` as the compound, how does the fold induction read?
A: 1.14 (inactive)

Q: For `O=C(NCc1ccc(Cl)cc1)C1CCC(CNc2c(N3CCOCC3)c(=O)c2=O)CC1` (centres undefined), which fold induction is on record?
A: 1.07 (inactive)

Q: Which fold induction does the source give for `O=C(N/N=C/c1cc([N+](=O)[O-])ccc1O)c1cc(-c2ccccc2)nc2ccccc12` here?
A: 1.16 (inactive)

Q: For `COc1cc([N+](=O)[O-])cc(/C=N/NC(=O)c2cc(C)nc3ccccc23)c1O`, which fold induction is on record?
A: 1.4 (inactive)

Q: With `Cc1ccccc1-c1nc(CN2CCSCC2)c(C)o1` as the compound, how does the fold induction read?
A: 1.04 (inactive)
